# Results as given in the supplement of paper PMC8253809.
# Experiments:
# Experiment in all cases: growth inhibition (% activity, log2 RLU normalised to DMSO / staurosporine); higher = more growth inhibition
# Settings in all cases: 33 µM
# DIPGX29 = system: DIPGX29 (H3.3 K27M diffuse intrinsic pontine glioma line)
# In short: (§1)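 Approved drugs were tested in triplicate at a single final concentration of about 33 μM for 7 days at 37 °C, 5% CO2, on pHGG cell lines and H9-derived neural stem cells. Readout was CellTiter-Glo luminescence, log2-transformed and scaled per plate to % activity between solvent and positive control wells. The median over replicates gives the growth-inhibition value.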
# DIPGX37 = system: DIPGX37 (H3.3 K27M diffuse intrinsic pontine glioma line)
# In short: as §1
# DIPGX7 = system: DIPGX7 (H3.3 K27M diffuse intrinsic pontine glioma line)
# In short: as §1
# DIPGX9 = system: DIPGX9 (diffuse intrinsic pontine glioma line)
# In short: as §1
# HGGX39 = system: HGGX39 (paediatric high-grade glioma line)
# In short: as §1
# HGGX6 = system: HGGX6 (H3.3 G34R paediatric high-grade glioma line)
# In short: as §1
# HNSC = system: HNSC
# In short: as §1
# SUDIPGIV = system: SUDIPGIV (diffuse intrinsic pontine glioma line)
# In short: as §1
# SUDIPGVI = system: SUDIPGVI (diffuse intrinsic pontine glioma line)
# In short: as §1
# SUDIPGXIII = system: SUDIPGXIII (diffuse intrinsic pontine glioma line)
# In short: as §1
SMILES,growth inhibition (DIPGX29) [%],growth inhibition (DIPGX37) [%],growth inhibition (DIPGX7) [%],growth inhibition (DIPGX9) [%],growth inhibition (HGGX39) [%],growth inhibition (HGGX6) [%],growth inhibition (HNSC) [%],growth inhibition (SUDIPGIV) [%],growth inhibition (SUDIPGVI) [%],growth inhibition (SUDIPGXIII) [%]
CC1(C)O[C@@H]2C[C@H]3[C@@H]4CCC5=CC(=O)C=C[C@]5(C)[C@H]4[C@@H](O)C[C@]3(C)[C@]2(C(=O)CO)O1,0.656,2.84,-0.564,3,2.23,1.78,-4.33,0.0175,-0.194,2.31
Oc1cc(O)c(Cl)cn1,-1.47,-1.68,-1.58,-0.302,-2.27,0.219,-3.27,-2.24,-1.42,0.7
CCN1CCN(C(=O)NC(C(=O)NC2C(=O)N3C(C(=O)O)=C(CSc4nnnn4C)CSC23)c2ccc(O)cc2)C(=O)C1=O (stereo not given),-4.55,0.256,-3.04,-2.18,0.547,-2.32,-1.87,-3.07,-2.25,-0.109
Cc1ncc([N+](=O)[O-])n1CC(O)CCl (stereo not given),1.6,-0.696,3.64,1.89,2.83,1.22,6.21,1.59,4.35,0.346
COC(c1ccccc1)(c1ccccc1)[C@H](Oc1nc(C)cc(C)n1)C(=O)O,1.89,2.75,1.17,0.496,2.43,1.67,1.25,-2.2,2.3,-15.1
CN(C)CCN(Cc1cccs1)c1ccccn1,1.96,3.64,1.81,0.429,5.09,1.78,2.78,0.871,3.63,0.391
CN(C)CCCN1c2ccccc2Sc2ccc(C(F)(F)F)cc21,1.07,1.48,0.326,0.717,3.34,0.498,-0.762,2.79,0.329,-5.35
CC[C@@H](CO)NCCN[C@@H](CC)CO,-4.2,-0.485,-2.38,-2.09,-0.115,-2.97,-1.6,-3.04,-1.42,-0.832
CN1C(C(=O)Nc2ccccn2)=C(O)c2sccc2S1(=O)=O,-1.4,1.63,-0.195,1.24,0.358,0.485,-0.824,-4.89,0.891,-0.625
CSc1nc2cc(Cl)c(Oc3cccc(Cl)c3Cl)cc2[nH]1,1.22,-0.121,-0.253,0.647,4.81,3.1,-0.0294,2.29,1.54,2.86
CNC1CCCN(c2c(F)cc3c(=O)c(C(=O)O)cn(C4CC4)c3c2OC)C1 (stereo not given),-0.899,0.515,-0.411,1.06,0.742,1.27,-1.65,-0.11,-0.677,0.279
CCN[C@H]1C[C@H](C)S(=O)(=O)c2sc(S(N)(=O)=O)cc21,1.81,-1.68,1.05,0.778,2.3,0.627,4.56,-0.668,4.36,0.067
CCCCOc1cc(C(=O)NCCN(CC)CC)c2ccccc2n1,8.77,4.81,9.69,3.99,6.11,5.06,13.1,2.91,3.16,1.33
OC(Cn1cncn1)(Cn1cncn1)c1ccc(F)cc1F,0.884,-0.267,1.06,1.31,1.3,1.42,1.54,-0.234,1.91,0.862
O=C1NCC2(CCN(CCc3ccccc3)CC2)O1,0.324,-0.568,0.908,1.98,1.24,0.472,-0.511,-1.95,0.357,0.871
Nc1ccc(S(=O)(=O)Nc2nccs2)cc1,-2.53,-1.47,-1.25,-0.733,-2.1,-3.04,5.4,-1.7,-2.69,0.0367
CN1C(C(=O)Nc2ccccn2)=C(O)c2ccccc2S1(=O)=O,-1.78,1.01,-0.635,-1.57,0.433,-2.07,2.62,-1.29,0.752,-1.07
CC(C)(C(=O)O)c1ccc(C(O)CCCN2CCC(C(O)(c3ccccc3)c3ccccc3)CC2)cc1 (stereo not given),-0.186,-1.1,0.287,0.223,2.4,-0.102,3.07,0.0574,1.9,-0.622
CN(C)c1cc(NC(=O)CNC(C)(C)C)c(O)c2c1CC1CC3C(N(C)C)C(=O)C(C(N)=O)=C(O)C3(O)C(=O)C1=C2O (stereo not given),-2.13,-0.102,-0.656,-1.41,-1.33,-2.33,-2.93,-2.9,-1.89,0.694
O=C(O)Cc1cc(I)c(Oc2ccc(O)c(I)c2)c(I)c1,1.55,4.31,0.436,0.952,2.17,1.33,-1.43,3.33,2.21,-14.4

SMILES,growth inhibition (DIPGX29) [%],growth inhibition (DIPGX37) [%],growth inhibition (DIPGX7) [%],growth inhibition (DIPGX9) [%],growth inhibition (HGGX39) [%],growth inhibition (HGGX6) [%],growth inhibition (HNSC) [%],growth inhibition (SUDIPGIV) [%],growth inhibition (SUDIPGVI) [%],growth inhibition (SUDIPGXIII) [%]
O=C(c1ccccc1)c1ccc2n1CCC2C(=O)O (stereo not given),1.07,-0.408,0.977,-1.13,-0.11,1.54,-1.61,-5.47,0.251,0.0715
CC(C)(C)NC(=O)[C@H]1CC[C@H]2[C@@H]3CC[C@H]4NC(=O)C=C[C@]4(C)[C@H]3CC[C@]12C,1.8,1.06,2.69,0.827,2.11,-0.348,4.13,0.54,1.81,0.754
CCOC(=O)c1ccc(N)cc1,-1.1,0.286,-0.777,-2.99,-1.05,-1.96,-1.55,-0.0558,-0.0967,0.467
CCNC(=O)CCC/C=C\C[C@@H]1[C@@H](/C=C/[C@@H](O)CCc2ccccc2)[C@H](O)C[C@@H]1O,0.795,0.309,1.77,0.624,3.66,1.1,1.72,0.456,0.646,-0.283
Cc1cn([C@H]2C[C@H](N=[N+]=[N-])[C@@H](CO)O2)c(=O)[nH]c1=O,3.15,3.86,4.01,3.46,5.5,1.53,10.3,3.31,3.71,-0.807
N=C(N)N,-0.83,2.64,1.54,0.0493,0.625,-0.897,7.78,1.72,-0.000495,-1.47
C#Cc1cccc(Nc2ncnc3cc(OCCOC)c(OCCOC)cc23)c1,4.75,0.211,3.55,2.64,5.69,6.15,20.9,-5.33,3.91,1.17
CC1=C(C(=O)O)N2C(=O)[C@@H](NC(=O)[C@H](N)c3ccccc3)[C@H]2SC1,-0.253,0.936,6.97,-1.35,3.87,0.198,-2.54,-1.66,-13.3,2.38
O=C1OC(CN2CCOCC2)CN1/N=C/c1ccc([N+](=O)[O-])o1 (stereo not given),-1.53,1.22,-0.714,-0.52,-0.169,0.852,-1.5,-2.29,-0.066,-18.3
CN(N=O)C(=O)N[C@H]1C(O)O[C@H](CO)[C@@H](O)[C@@H]1O (mixture of isomers),0.875,2.37,2.05,1.8,0.924,2.69,2.82,1.45,2.34,0.628
CC(NC(=O)Cc1cc(F)cc(F)c1)C(=O)NC(C(=O)OC(C)(C)C)c1ccccc1 (stereo not given),0.109,-1.56,0.0172,0.631,1.42,1.3,1.25,-6.22,-0.444,0.458
CNC(CC(C)C)C(=O)NC1C(=O)NC(CC(N)=O)C(=O)NC2C(=O)NC3C(=O)NC(C(=O)NC(C(=O)O)c4cc(O)cc(O)c4-c4cc3ccc4O)C(O)c3ccc(c(Cl)c3)Oc3cc2cc(c3OC2OC(CO)C(O)C(O)C2OC2CC(C)(N)C(O)C(C)O2)Oc2ccc(cc2Cl)C1O (stereo not given),-1.35,-1.91,-1.76,-1.16,-1.53,-2.38,-0.899,-0.924,-4.84,-0.803
Cc1cc(-n2c(=O)[nH]c(=O)n(C)c2=O)ccc1Oc1ccc(SC(F)(F)F)cc1,1.92,4.99,3.64,1.95,4.82,2.18,5.28,2.64,4.98,-0.649
C#Cc1cccc(Nc2ncnc3cc(OCCOC)c(OCCO)cc23)c1,6.22,3.87,4.89,4.84,9.77,9.46,31.8,-3.74,2.81,0.549
CCOc1ccc2nc3cc(N)ccc3c(N)c2c1,-0.121,2.61,2.68,3.22,-1.26,1.77,2.09,1.88,-0.000958,1.33
Oc1ccc(OC2CCCCO2)cc1 (stereo not given),-0.0269,0.922,1.6,1.43,2.89,2.46,-1.26,0.845,0.118,0.895
Cc1cc(C(C)(C)C)c(O)c(C)c1CC1=NCCN1,0.231,3.01,1.52,2.19,1.3,0.112,0.146,1.18,1.88,0.459
C[C@@H](O)[C@H]1C(=O)N2C(C(=O)O)=C(S[C@@H]3CN[C@H](CNS(N)(=O)=O)C3)[C@H](C)[C@H]12,0.9,-1.74,3.79,-0.371,-0.0496,-2.09,28.8,-1.38,-5.58,-1.69
CCCCOc1ccc(CC(=O)NO)cc1,4.76,1.97,54.5,3.15,12.5,12.9,17.1,3.36,-3.3,-0.824
Cc1cc2c(cc1S(N)(=O)=O)S(=O)(=O)CCC2,0.849,2.86,-0.717,1.06,0.974,0.857,-0.336,-0.262,2.41,1.65
